Source: PubChem
GLS inhibitor – inhibitors of human glutaminase (GLS) | O94925 | GLS enzymatic activity, qHTS titration | Potency, µM (titrated, usually from 45.5 µM), inactives show top-dose activity change, negative = inhibition, actives largely listed as inhibitors | 0.21% of 410,000 active; note: potency is the fitted concentration of half-maximal effect; % is set by controls: 0 for no effect and ±100 for the full control effect
Target sequence (O94925 whole entry, looked up): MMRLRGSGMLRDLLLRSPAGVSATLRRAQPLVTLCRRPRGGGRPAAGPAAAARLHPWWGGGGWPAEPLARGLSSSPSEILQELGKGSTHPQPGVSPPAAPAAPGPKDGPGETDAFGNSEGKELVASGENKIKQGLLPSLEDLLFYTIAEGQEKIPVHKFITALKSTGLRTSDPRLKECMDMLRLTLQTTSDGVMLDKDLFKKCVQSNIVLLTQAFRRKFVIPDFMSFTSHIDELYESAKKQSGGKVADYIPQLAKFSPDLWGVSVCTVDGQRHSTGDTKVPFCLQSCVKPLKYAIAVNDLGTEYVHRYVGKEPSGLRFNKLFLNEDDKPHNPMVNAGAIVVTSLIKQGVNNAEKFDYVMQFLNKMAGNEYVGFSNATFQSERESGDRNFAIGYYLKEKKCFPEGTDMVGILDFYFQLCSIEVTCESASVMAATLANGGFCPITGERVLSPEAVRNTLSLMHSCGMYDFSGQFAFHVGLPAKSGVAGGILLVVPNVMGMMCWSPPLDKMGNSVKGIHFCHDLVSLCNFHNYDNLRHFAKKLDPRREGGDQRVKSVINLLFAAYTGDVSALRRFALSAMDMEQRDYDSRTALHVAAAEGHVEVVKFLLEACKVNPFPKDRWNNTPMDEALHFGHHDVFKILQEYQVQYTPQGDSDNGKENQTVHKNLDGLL
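hKGA in 45 mM KH2PO4 pH 8.2, 0.02% Tween-20 with pin-transferred compounds; 1 mM L-glutamine (stock) plus glutamate oxidase/HRP/Amplex Red coupling added. Fluorescence read initially and after 30 min at RT.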
mIDH1 inhibitor – blocks human mutant IDH1 R132H enzyme; 0.093% of 390,000 active; Potency, µM (top dose mostly 76.6 µM), inactives show at the highest dose activity change, negative = inhibition, usual class: inhibitors; O75874; IDH1-R132H enzyme, NADPH consumption, diaphorase/resazurin fluorescence; AID 602179; note: potency is the fitted concentration of half-maximal effect; % is set by controls: 0 for no effect and ±100 for the full control effect; nearly all actives have a fitted effect of over 65% in size
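IDH1-R132H (0.5 ug/mL dispensed) in pH 7.5 Tris buffer was preincubated 30 min with compound, then given a substrate mix of 0.016 mM NADPH and 2 mM alpha-KG for 80 min at room temperature; remaining NADPH was read by diaphorase/resazurin fluorescence.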
TrxR1 substrate – substrates of rat thioredoxin reductase 1 | O89049 | purified TrxR1 substrate turnover, NADPH consumption readout | Potency, µM (highest dose often 114 µM), for the others: top-dose activity change, negative = substrate turnover | 0.01% of 390,000 active; note: potency is the fitted concentration of half-maximal effect; % is set by controls: 0 for no effect and ±100 for the full control effect; nearly all actives have a fitted effect of over 50% in size
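Rat TrxR1, dispensed at 90 nM, was prereduced with 400 uM NADPH (final) for 5 min at ~22 deg C, then incubated with compound 15 min before 400 uM selenite. A first-read NADPH fluorescence drop versus no-compound background flagged substrates.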
rTrxR1 inhibitor – rat TrxR1 inhibition | O89049 | recombinant rTrxR1, NADPH fluorescence consumption, selenite substrate | Potency, µM (titrated, usually from 114 µM), without a hit: at the top dose activity change, negative = inhibition, usual class: inhibitors | 1% of 390,000 active; note: potency is the fitted concentration of half-maximal effect; % is set by controls: 0 for no effect and ±100 for the full control effect; nearly all actives have a fitted effect of over 65% in size
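Rat TrxR1 (90 nM in the dispensed reagent) was pre-reduced with 400 uM NADPH for 5 min at room temperature, then incubated with compound for 15 min. After 400 uM selenite was added, NADPH fluorescence (Ex 340/Em 450 nm) was followed for 8 min.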
IDH1 autofl – autofluorescence interference, mutant IDH1 hit counter-screen. 750 tested, under 10 active. shares compounds with mIDH1 inhibitor. Resorufin detection reagent fluorescence interference, cell-free. AID 623980. inhibition of signal, % at 51.2 µM;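 note: 0% = wells with normal resorufin and full inhibition = wells lacking resorufin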
WT IDH1 inh – inhibits human wild-type IDH1, mutant selectivity check. shares compounds with mIDH1 inhibitor. WT IDH1 enzyme, NADPH diaphorase/resazurin fluorescence. Potency, µM (series often up to 115 µM), for the others: at the top dose activity change, negative = inhibition, hits mostly inhibitors. 9% of 750 active;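 note: potency is the fitted concentration of half-maximal effect; 0% = full WT IDH1 enzyme control and full inhibition = no enzyme wells; nearly all actives have a fitted effect of over 55% in size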
IDH1 R132H conf – mutant IDH1 (human) inhibition, confirmed; 83% of 750 active; shares compounds with mIDH1 inhibitor; Potency, µM (series often up to 76.6 µM), for the others: at the top dose activity change, negative = inhibition, actives largely listed as inhibitors; AID 624002; IDH1 R132H enzyme, NADPH diaphorase/resazurin fluorescence; note: potency is the fitted concentration of half-maximal effect; nearly all actives have a fitted effect of over 50% in size
* marks the source's active call; other numbers are inactive results; [ ] = dose if it differs, or a comment. Only some compounds are listed: those with a hit (about 1.2% of all), similar ones and a draw of the others. Calls come from the whole dose curve; as a rule, active = well fitted curve in the direction sought with a large enough effect; inconclusive = small, poorly fitted or top-dose-only effect, or another doubt; inactive = no such curve, though single readings can be large; an effect the other way counts as inactive or inconclusive.

Results for CCC(c1nnnn1C1CCCCC1)N(Cc1ccco1)Cc1cc2ccc(OC)cc2[nH]c1=O (stereo not drawn) ?
GLS inhibitor: 3%; mIDH1 inhibitor: inconclusive; TrxR1 substrate: 11%[57.1 µM]; rTrxR1 inhibitor: 21%[57.1 µM]; IDH1 autofl: -5; WT IDH1 inh: 4%; IDH1 R132H conf: inconclusive

Results for O=C(NC1CCCC1)C(c1ccncc1)N(C(=O)Cc1cccs1)c1ccccc1 (stereo not drawn) ?
GLS inhibitor: 8%; mIDH1 inhibitor: inconclusive; TrxR1 substrate: 14%[57.1 µM]; rTrxR1 inhibitor: 19%[57.1 µM]; IDH1 autofl: -1; WT IDH1 inh: 6%; IDH1 R132H conf: inconclusive

How did CC1C/C(=C\c2cccnc2)C(=O)/C(=C/c2cccnc2)C1 (stereo not drawn) do in these assays?
GLS inhibitor: 9%; mIDH1 inhibitor: inconclusive; TrxR1 substrate: -5%; rTrxR1 inhibitor: 50µM*; IDH1 autofl: 1; WT IDH1 inh: 6%; IDH1 R132H conf: 45µM*

Results for CCOC(=O)c1c(-c2ccc(C)o2)csc1NC(=O)CN(C)CC(=O)Nc1ccc(C)cc1 ?
GLS inhibitor: -4%; mIDH1 inhibitor: inconclusive; TrxR1 substrate: 5%; rTrxR1 inhibitor: inconclusive; IDH1 autofl: -1; WT IDH1 inh: -9%; IDH1 R132H conf: 14µM*

What do the screens show for `COc1cc2nc(SCC(=O)Nc3cccc(C)c3)n3nc(CCn4c(C)nc5ccccc54)nc3c2cc1OC`?
GLS inhibitor: -7%; TrxR1 substrate: -3%; rTrxR1 inhibitor: 1%

How did Cc1cc(O)ccc1NC(=S)NC(=O)c1cncc(Br)c1 do in these assays?
GLS inhibitor: 4%; mIDH1 inhibitor: -5%; TrxR1 substrate: 3%; rTrxR1 inhibitor: 4%

What do the screens show for `CC[C@]12c3[nH]c4cc(CCC(=O)N(C)C)ccc4c3CCN1C(=O)[C@@H](CC(=O)NC/C=C(\C)CCC=C(C)C)C[C@@H]2C(=O)N1CCN(C(=O)c2ccco2)CC1`?
GLS inhibitor: 3%; mIDH1 inhibitor: inconclusive; TrxR1 substrate: -7%; rTrxR1 inhibitor: -26%; IDH1 autofl: -11; WT IDH1 inh: -7%; IDH1 R132H conf: 32µM*

How did CCSc1sccc1C1C(C#N)=C(N)N(c2cccnc2)C2=C1C(=O)CC(C)(C)C2 (stereo not drawn) do in these assays?
GLS inhibitor: 25%; mIDH1 inhibitor: 58µM*; TrxR1 substrate: -6%; rTrxR1 inhibitor: -15%; IDH1 autofl: -3; WT IDH1 inh: -6%; IDH1 R132H conf: 28µM*

What do the screens show for `CN(C)/[N+]([O-])=N/Oc1cc(ON=[N+]([O-])N2CCN(c3ncccn3)CC2)c([N+](=O)[O-])cc1[N+](=O)[O-]`?
TrxR1 substrate: -16%; rTrxR1 inhibitor: inconclusive

How did COc1cc2cnc(-c3ccsc3)c(-c3ccc(F)cc3)c2cc1OC do in these assays?
GLS inhibitor: -10%; mIDH1 inhibitor: inconclusive; TrxR1 substrate: -6%; rTrxR1 inhibitor: 11%[57.1 µM]; IDH1 autofl: 1; WT IDH1 inh: 8%; IDH1 R132H conf: 25µM*

How did O=C(NC(=S)Nc1ccc(S(=O)(=O)N2CCCCCC2)cc1)c1cccs1 do in these assays?
GLS inhibitor: 4%; mIDH1 inhibitor: -1%; TrxR1 substrate: 1%; rTrxR1 inhibitor: -32%

What do the screens show for `COCCCCOc1cc2nc(N3CCCN(C)CC3)nc(NC3CCN(C)CC3)c2cc1OC`?
TrxR1 substrate: 138%; rTrxR1 inhibitor: -33%

Results for CCOc1ccc(-n2c(=S)sc3c(=O)[nH]c(SCC(=O)NC(C)CC)nc32)cc1 (stereo not drawn) ?
GLS inhibitor: 9%; mIDH1 inhibitor: 37µM*; TrxR1 substrate: -5%; rTrxR1 inhibitor: -14%; IDH1 autofl: 0; WT IDH1 inh: 8.9µM*; IDH1 R132H conf: 32µM*

Results for Cn1c2ccccc2c(=O)c2c(=O)n(C3CCCCC3)c(-c3cccs3)nc21 ?
GLS inhibitor: -5%; mIDH1 inhibitor: 37µM*; TrxR1 substrate: 1%; rTrxR1 inhibitor: 16%; IDH1 autofl: 12; WT IDH1 inh: -21%; IDH1 R132H conf: 16µM*

Results for CN(C)CCCNC(=O)c1ccc(-c2cc3nc(NCc4cccnc4)n(C)c(=O)c3s2)cc1 ?
GLS inhibitor: 0%

What do the screens show for `COc1ccccc1NC(=O)CC(C)n1nc(C)cc1C` (stereo not drawn)?
GLS inhibitor: 0%; mIDH1 inhibitor: -10%; TrxR1 substrate: -2%[57.1 µM]; rTrxR1 inhibitor: 6%[57.1 µM]

How did COc1cc2c(-c3ccc4cc[nH]c4c3)c(-c3ccsc3)oc(=O)c2cc1OC do in these assays?
GLS inhibitor: -6%; mIDH1 inhibitor: inconclusive; TrxR1 substrate: 9%[57.1 µM]; rTrxR1 inhibitor: 23%[57.1 µM]; IDH1 autofl: -8; WT IDH1 inh: -1%; IDH1 R132H conf: 11µM*

What do the screens show for `COC(=O)CCSc1cc(NCCOC(C)=O)c([N+](=O)[O-])c2nonc12`?
GLS inhibitor: -1%; mIDH1 inhibitor: 1%; TrxR1 substrate: -20%; rTrxR1 inhibitor: 44%[0.0914 µM]

What do the screens show for `CCc1cc2c(=O)n(Cc3ccco3)c(SCC(=O)N3CCCc4ccccc43)nc2s1`?
GLS inhibitor: 0%; mIDH1 inhibitor: inconclusive; TrxR1 substrate: 4%; rTrxR1 inhibitor: inconclusive; IDH1 autofl: 3; WT IDH1 inh: -2%; IDH1 R132H conf: inconclusive

Results for COc1ccc(Br)cc1/C=N/NC(=O)c1nc(-c2ccccc2)n2c1CCCCC2 ?
GLS inhibitor: -1%; mIDH1 inhibitor: inconclusive; TrxR1 substrate: -4%; rTrxR1 inhibitor: 1%; IDH1 autofl: 3; WT IDH1 inh: 1%; IDH1 R132H conf: inconclusive

What do the screens show for `COC(=O)C1=CC(C(=O)c2cccs2)=NN(c2ccc(OC)cc2)C1C(=O)OC` (stereo not drawn)?
GLS inhibitor: -1%; mIDH1 inhibitor: inconclusive; TrxR1 substrate: -3%; rTrxR1 inhibitor: 8%; IDH1 autofl: 2; WT IDH1 inh: 1%; IDH1 R132H conf: -4%

How did C(=C\c1ccnc2ccccc12)/c1ccc2ccccc2n1 do in these assays?
TrxR1 substrate: 177%; rTrxR1 inhibitor: 47%

Results for CC1=C(C#N)c2nc(N)c(C#N)c(C)c2/C1=C\c1ccc(-c2ccccc2C(=O)O)o1 ?
GLS inhibitor: -14%; mIDH1 inhibitor: inconclusive; TrxR1 substrate: 0%[57.1 µM]; rTrxR1 inhibitor: -37%; IDH1 autofl: -1; WT IDH1 inh: 25µM*; IDH1 R132H conf: 35µM*

What do the screens show for `COc1cccc(C(C(=O)NC2CCCCC2)N(C(=O)c2cccs2)c2ccc3c(c2)OCO3)c1` (stereo not drawn)?
GLS inhibitor: -1%; mIDH1 inhibitor: inconclusive; TrxR1 substrate: -7%; rTrxR1 inhibitor: 1%; IDH1 autofl: -1; WT IDH1 inh: -5%; IDH1 R132H conf: -23%
